Structures can show the parent of a compound that is named as a salt.

The test system of this experiment is Danio rerio larvae (5 dpf). The experiment is described as follows: optomotor response to blue moving lines, difference vs DMSO (percentage points (treated minus DMSO)); higher = more of the behaviour than the DMSO vehicle control. The settings on record: 10 µM; exposure time: 3 h pre-incubation + 3 h imaging. On the procedure: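 5-dpf wild-type zebrafish larvae were imaged in 96-well plates. They were treated with 190 Tocris FDA-approved drugs at 10 µM (1 µl/ml DMSO) for 3 h before and 3 h during imaging at 28.5 °C, 48 larvae per drug. Automated image analysis gave % time moving and optomotor responses. Values are drug group mean minus DMSO vehicle mean (n=844), in percentage points, for 10 behaviours.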
As for `Cc1ccccc1C(=O)Nc1ccc(C(=O)N2CCCC(O)c3cc(Cl)ccc32)c(C)c1` (stereo not given) [Tolvaptan], the “optomotor response to blue moving lines” value was -0.344.

For `CC(=O)Nc1ccc(O)cc1` [Acetaminophen], the “optomotor response to blue moving lines” value turned out to be 5.11.

Regarding `Nc1nc(NC2CC2)c2ncn([C@H]3C=C[C@@H](CO)C3)c2n1` [Abacavir hemisulfate], the “optomotor response to blue moving lines” value was found to be 2.71.

Turning to `Clc1ccc2nsnc2c1NC1=NCCN1` [Tizanidine hydrochloride], the “optomotor response to blue moving lines” value is 3.61.

With `CCCCCCCCc1ccc(CCC(N)(CO)CO)cc1`, the “optomotor response to blue moving lines” value was -1.76.

Turning to `CCCCNc1cc(C(=O)O)cc(S(N)(=O)=O)c1Oc1ccccc1` [Bumetanide], the “optomotor response to blue moving lines” value came out at 3.8.

Regarding `Cc1ccc(-c2cc(C(F)(F)F)nn2-c2ccc(S(N)(=O)=O)cc2)cc1` [Celecoxib], the “optomotor response to blue moving lines” value was -3.07.

In the case of `CO[C@H]1/C=C/O[C@@]2(C)Oc3c(C)c(O)c4c(O)c(c5c(nc6cc(C)ccn65)c4c3C2=O)NC(=O)/C(C)=C\C=C\[C@H](C)[C@H](O)[C@@H](C)[C@@H](O)[C@@H](C)[C@H](OC(C)=O)[C@@H]1C` [Rifaximin], the “optomotor response to blue moving lines” value amounted to 9.62.

Turning to `Cc1ccc(N(CC2=NCCN2)c2cccc(O)c2)cc1` [Phentolamine Mesylate], the “optomotor response to blue moving lines” value is 16.3.

As for `CC[C@H](C)C(=O)O[C@H]1C[C@@H](C)C=C2C=C[C@H](C)[C@H](CC[C@@H]3C[C@@H](O)CC(=O)O3)[C@H]21` [Lovastatin], the “optomotor response to blue moving lines” value was 8.37.

Take `CCCc1nc(C(C)(C)O)c(C(=O)O)n1Cc1ccc(-c2ccccc2-c2nnn[nH]2)cc1` [Olmesartan]: the “optomotor response to blue moving lines” value is 3.07.

`CCOc1cc(CC(=O)N[C@@H](CC(C)C)c2ccccc2N2CCCCC2)ccc1C(=O)O` [Repaglinide]: the “optomotor response to blue moving lines” value is -2.55.

For `CCOC(=O)[C@H](CCc1ccccc1)N[C@@H](C)C(=O)N1[C@H](C(=O)O)C[C@@H]2CCC[C@@H]21` [Ramipril], the “optomotor response to blue moving lines” value came to 4.54.

Take `O=C1CCc2ccc(OCCCCN3CCN(c4cccc(Cl)c4Cl)CC3)cc2N1` [Aripiprazole]: the “optomotor response to blue moving lines” value is -0.0385.

Turning to `OCCN(CCO)c1nc(N2CCCCC2)c2nc(N(CCO)CCO)nc(N3CCCCC3)c2n1` [Dipyridamole], the “optomotor response to blue moving lines” value was -5.39.

With `CC(CCc1ccc(O)cc1)NCCc1ccc(O)c(O)c1` (stereo not given) [Dobutamine hydrochloride], the “optomotor response to blue moving lines” value was -11.2.

With `CCOC(=O)N1CCC(=C2c3ccc(Cl)cc3CCc3cccnc32)CC1` [Loratidine], the “optomotor response to blue moving lines” value was 6.09.

As for `COc1ccc([C@@H]2Sc3ccccc3N(CCN(C)C)C(=O)[C@@H]2OC(C)=O)cc1` [Diltiazem hydrochloride], the “optomotor response to blue moving lines” value is -5.83.

Regarding `Brc1c(NC2=NCCN2)ccc2nccnc12`, the “optomotor response to blue moving lines” value worked out at 7.07.

For the molecule `OCCN1C[C@H](O)[C@@H](O)[C@H](O)[C@H]1CO` [Miglitol], the “optomotor response to blue moving lines” value turned out to be 5.95.

As to `CC1(C)O[C@@H]2[C@@H](CO[C@@]3(COS(N)(=O)=O)OC(C)(C)O[C@@H]23)O1` [Topiramate], the “optomotor response to blue moving lines” value is -3.75.

For `CC(C)C(=O)OCC(=O)[C@@]12O[C@H](C3CCCCC3)O[C@@H]1C[C@H]1[C@@H]3CCC4=CC(=O)C=C[C@]4(C)[C@H]3[C@@H](O)C[C@@]12C` [Ciclesonide], the “optomotor response to blue moving lines” value is -2.62.

`CN1CC(=O)N2[C@H](c3ccc4c(c3)OCO4)c3[nH]c4ccccc4c3C[C@@H]2C1=O` [Tadalafil]: the “optomotor response to blue moving lines” value was -3.81.

`NS(=O)(=O)c1cc(C(=O)O)c(NCc2ccco2)cc1Cl` [Furosemide]: the “optomotor response to blue moving lines” value was 6.22.

With `CNC(=O)c1ccccc1Sc1ccc2c(/C=C/c3ccccn3)n[nH]c2c1` [Axitinib], the “optomotor response to blue moving lines” value came to 13.5.

For the molecule `CC1=Nc2ccc(Cl)cc2S(=O)(=O)N1` [Diazoxide], the “optomotor response to blue moving lines” value was determined as 0.0367.

Regarding `C[C@H]1C[C@@H]2[C@H]([C@@H](O)C[C@@]3(C)[C@H]2CC[C@]3(O)C(=O)CO)[C@@]2(C)C=CC(=O)C=C12` [Methylprednisolone], the “optomotor response to blue moving lines” value was 10.6.

Consider `O=C(Nc1c(Cl)cncc1Cl)c1ccc(OC(F)F)c(OCC2CC2)c1` [Roflumilast], for which the “optomotor response to blue moving lines” value is -1.76.

Consider `CC(C)(C(=O)O)c1ccc(C(O)CCCN2CCC(C(O)(c3ccccc3)c3ccccc3)CC2)cc1` (stereo not given) [Fexofenadine hydrochloride], for which the “optomotor response to blue moving lines” value was determined as 4.47.

With `C#CCN[C@@H]1CCc2ccccc21` [Rasagiline mesylate], the “optomotor response to blue moving lines” value turned out to be 15.8.

As for `N#Cc1ccc2[nH]cc(CCCCN3CCN(c4ccc5oc(C(N)=O)cc5c4)CC3)c2c1` [Vilazodone hydrochloride], the “optomotor response to blue moving lines” value is -5.66.

Take `Nc1nc(F)nc2c1ncn2[C@@H]1O[C@H](CO)[C@@H](O)[C@@H]1O` [Fludarabine]: the “optomotor response to blue moving lines” value was -12.

Regarding `COc1cc(N)c(Cl)cc1C(=O)NC1CCN(CCCOc2ccc(F)cc2)CC1OC` (stereo not given) [Cisapride], the “optomotor response to blue moving lines” value came out at 4.41.

Turning to `CC(C)c1nc(N(C)S(C)(=O)=O)nc(-c2ccc(F)cc2)c1/C=C/[C@@H](O)C[C@@H](O)CC(=O)O` [Rosuvastatin calcium], the “optomotor response to blue moving lines” value stood at 10.7.

`CC(=O)O[C@H]1C(=O)[C@@]2(C)[C@H]([C@H](OC(=O)c3ccccc3)[C@]3(O)C[C@H](OC(=O)[C@H](O)[C@@H](NC(=O)c4ccccc4)c4ccccc4)C(C)=C1C3(C)C)[C@]1(OC(C)=O)CO[C@@H]1C[C@@H]2O` [Taxol]: the “optomotor response to blue moving lines” value was -0.599.

With `CCCc1nc2c(C)cc(-c3nc4ccccc4n3C)cc2n1Cc1ccc(-c2ccccc2C(=O)O)cc1` [Telmisartan], the “optomotor response to blue moving lines” value worked out at 8.47.

With `CC(C)[C@H]1CC[C@H](C(=O)N[C@H](Cc2ccccc2)C(=O)O)CC1` [Nateglinide], the “optomotor response to blue moving lines” value is 11.9.

Take `Nc1nc2c(ncn2COCCO)c(=O)[nH]1` [Acyclovir]: the “optomotor response to blue moving lines” value stood at 10.2.

`Cc1cc2c(s1)Nc1ccccc1N=C2N1CCN(C)CC1` [Olanzapine]: the “optomotor response to blue moving lines” value is 16.

For the molecule `CCN(Cc1ccncc1)C(=O)C(CO)c1ccccc1` (stereo not given) [Tropicamide], the “optomotor response to blue moving lines” value came out at 0.00192.

Values taken from the supplement of paper PMC9023506.
